Results filed as inconclusive are left out. Unless noted, the call rests on the fitted dose curve; in most records, active means well fitted curve in either direction with a large enough effect (not every such curve was filed as active); inconclusive means small, poorly fitted or top-dose-only effect, or another doubt; inactive means flat fitted curve, though single readings scatter.
Columns and labels:
[1] = AP1 Signaling Pathway (AID 357); conditions: ME-180 AP-1-bla reporter, EGF-induced, beta-lactamase ratio, 5 h; at 17.2 µM (top of the series) unless noted;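 further: ME-180 reporter cells stimulated with EGF at its EC50 level; on the % scale 0 is the no-effect control and ±100 the full control effect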
Procedure, shortened: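 Cells are seeded overnight, exposed to compound titrations and an EC50 level of EGF for 5 hours at 37 °C, then loaded with CCF4 dye for 2.5 hours. Beta-lactamase activity under the AP-1 element is read as a blue/green ratio.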

[2] = Stat Signaling Pathway (AID 446); conditions: ME-180 (cervical carcinoma) SIE beta-lactamase reporter, IL-6 stimulated, 5 h; at 17.2 µM (top of the series) unless noted;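 further: ME-180 cervical cancer cells given 40 pM IL-6 alongside compound; SIE-controlled beta-lactamase reporter measured as 460/530 nm FRET emission ratio; on the % scale 0 is the no-effect control and ±100 the full control effect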
Procedure, shortened: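 Normalization used AC90 stimulation (300 pM IL-6) and AC90 inhibition (125 nM pan-JAK inhibitor at 40 pM IL-6). The underlying signal is SIE-driven beta-lactamase in ME-180 cells after 5 h IL-6 exposure with compound.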

[3] = target: Glucocorticoid receptor (Homo sapiens) (UniProt P04150); assay: GR-GFP Redistribution (AID 450;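 active means compounds whose dose series gives a full or clear partial fitted curve of increased nuclear translocation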; further: potency means the concentration at half of the fitted maximal effect)
Chain of Glucocorticoid receptor (Homo sapiens) (P04150 whole entry, looked up): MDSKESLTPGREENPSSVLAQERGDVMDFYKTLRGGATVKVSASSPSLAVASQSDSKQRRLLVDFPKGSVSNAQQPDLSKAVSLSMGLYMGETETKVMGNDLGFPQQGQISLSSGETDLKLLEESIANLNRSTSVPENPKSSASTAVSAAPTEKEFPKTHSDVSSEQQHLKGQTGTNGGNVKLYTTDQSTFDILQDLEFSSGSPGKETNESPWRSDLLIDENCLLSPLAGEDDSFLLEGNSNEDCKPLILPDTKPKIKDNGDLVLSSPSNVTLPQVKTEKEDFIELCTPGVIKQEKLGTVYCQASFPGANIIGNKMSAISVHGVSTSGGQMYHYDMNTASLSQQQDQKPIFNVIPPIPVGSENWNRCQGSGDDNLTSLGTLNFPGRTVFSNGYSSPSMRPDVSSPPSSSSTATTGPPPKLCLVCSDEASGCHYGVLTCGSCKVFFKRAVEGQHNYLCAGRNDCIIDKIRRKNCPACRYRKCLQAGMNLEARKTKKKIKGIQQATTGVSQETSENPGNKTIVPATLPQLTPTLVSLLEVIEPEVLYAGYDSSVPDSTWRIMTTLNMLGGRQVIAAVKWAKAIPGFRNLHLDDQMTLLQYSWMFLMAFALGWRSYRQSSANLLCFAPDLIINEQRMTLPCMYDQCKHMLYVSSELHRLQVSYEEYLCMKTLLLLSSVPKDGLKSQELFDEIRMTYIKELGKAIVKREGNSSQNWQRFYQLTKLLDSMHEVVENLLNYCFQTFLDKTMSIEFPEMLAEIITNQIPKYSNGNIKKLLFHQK

O=S(=O)(c1ccc(Cl)cc1)N1CCC(N2CCCCCC2)CC1
inactive: activity change, negative = inhibition [1] 9.12% | activity, negative = inhibition [2] 3.47% | Potency [3] > 20.6 µM

CCOC(=O)C1=Nc2ccccc2C1=[N+]=[N-]
inactive: activity change, negative = inhibition [1] -19% | activity, negative = inhibition [2] -23.9% | Potency [3] > 20.6 µM

c1ccc(C2Nc3ccccc3-c3nc4ccccc4n32)nc1 (configuration not stated)
inactive: activity change, negative = inhibition [1] -3.28% | activity, negative = inhibition [2] -0.281% | Potency [3] > 20.6 µM

Cn1c(OCc2cccnc2)nc2c1c(=O)n(Cc1ccc(Br)cc1)c(=O)n2C
inactive: activity change, negative = inhibition [1] -26.8% | activity, negative = inhibition [2] -27.6% | Potency [3] > 20.6 µM

Cc1ccc(CNc2oc(COc3ccccc3Cl)nc2C#N)cc1
inactive: activity change, negative = inhibition [1] 39.1% | activity, negative = inhibition [2] -8.99% | Potency [3] > 20.6 µM

Cn1c(OCc2ccco2)nc2c1c(=O)n(Cc1ccc(Cl)c(Cl)c1)c(=O)n2C
inactive: activity change, negative = inhibition [1] -3.54% | activity, negative = inhibition [2] 0.615% | Potency [3] > 20.6 µM

CCOC(=O)c1c2c(c(=S)n(-c3ccccc3)c1N)CCC2
inactive: activity change, negative = inhibition [1] -21.8% | activity, negative = inhibition [2] -15.9% | Potency [3] > 20.6 µM

O=c1[nH]c(CN2CCCCC2)nc2c1C1(CCCC1)Cc1ccccc1-2
inactive: activity change, negative = inhibition [1] 14.5% | activity, negative = inhibition [2] -7.96% | Potency [3] > 20.6 µM

CCOC(=O)C1=C(CSc2nc3c(cc2C#N)CCC3)OC(N)=C(C#N)C1c1ccccc1 (configuration not stated)
inactive: activity change, negative = inhibition [1] 0.107% | activity, negative = inhibition [2] -16.4% | Potency [3] > 20.6 µM

Clc1ccc(-c2nnc3sc(Cc4cccs4)nn23)c(Cl)c1
inactive: activity change, negative = inhibition [1] -25% | activity, negative = inhibition [2] 12.6% | Potency [3] > 20.6 µM

CC(C)Sc1nc(N2CCCC2)c2c(c1C#N)CC(C)(C)OC2
inactive: activity change, negative = inhibition [1] -10.5% | activity, negative = inhibition [2] -9.04% | Potency [3] > 20.6 µM

CCC(=O)Oc1ccc(C(CC)C(CC)c2ccc(OC(=O)CC)cc2)cc1 (configuration not stated)
inactive: activity change, negative = inhibition [1] -8.93% | activity, negative = inhibition [2] -3.77% | Potency [3] > 20.6 µM

Cc1ccc2[nH]c3c(c2c1)CN(C(=O)CN1CCCc2ccccc21)CC3
inactive: activity change, negative = inhibition [1] -22.5% | activity, negative = inhibition [2] -11.3% | Potency [3] > 20.6 µM

CCOC(=O)c1[nH]c2ccc(OC)cc2c1NC(=O)CCN1CCN(Cc2ccccc2)CC1
inactive: activity change, negative = inhibition [1] -6.55% | activity, negative = inhibition [2] 4.87% | Potency [3] > 20.6 µM

CC(C)OC(=O)c1nn2c(C(F)(F)F)cc(-c3ccc(Br)o3)nc2c1Br
inactive: activity change, negative = inhibition [1] -6.76% | activity, negative = inhibition [2] 8.51% | Potency [3] > 20.6 µM

CC1(C)Cc2c(sc3nc4n(c(=N)c23)CCCCC4)CO1
inactive: activity change, negative = inhibition [1] 19.2% | activity, negative = inhibition [2] 3.32% | Potency [3] > 20.6 µM

CCC1(C)Cc2c(sc3c2c(=O)n(C)c2nnc(SCc4ccccc4)n32)CO1 (configuration not stated)
inactive: activity change, negative = inhibition [1] -2.66% | activity, negative = inhibition [2] 1.36% | Potency [3] > 20.6 µM

OCCN(CCO)c1ncnc2c1sc1nc(N3CCOCC3)c3c(c12)CCCC3
inactive: activity change, negative = inhibition [1] -27.6% | activity, negative = inhibition [2] -21.5% | Potency [3] > 20.6 µM

COC(=O)c1ccc(CSc2ncnc3c2sc2nc(N4CCOCC4)c4c(c23)CCCC4)o1
inactive: activity change, negative = inhibition [1] 20.1% | activity, negative = inhibition [2] 25.6% | Potency [3] > 20.6 µM

C=CCn1c(SCC(=O)OC)nc2sc3c(c2c1=O)CCN(C)C3
inactive: activity change, negative = inhibition [1] -12.5% | activity, negative = inhibition [2] 2.28% | Potency [3] > 20.6 µM

Cc1ccc(-n2c(=O)c3c4c(sc3n3c(C)nnc23)COC(C(C)C)C4)cc1 (configuration not stated)
inactive: activity change, negative = inhibition [1] -7.34% | activity, negative = inhibition [2] -0.5% | Potency [3] > 20.6 µM

COC(=O)CC1=C(C(=O)OC)C(c2ccc3c(c2Cl)OCO3)C(C#N)=C(N)O1 (configuration not stated)
inactive: activity change, negative = inhibition [1] 29.4% | activity, negative = inhibition [2] 14.3% | Potency [3] > 20.6 µM

CCCOc1cc(CN2CCCCC2)cc(C(C)=O)c1
inactive: activity change, negative = inhibition [1] 27.9% | activity, negative = inhibition [2] 7.32% | Potency [3] > 20.6 µM

O=C(CSc1nc2ccccc2c(=O)n1CC1CCCCC1)N1CCOCC1
inactive: activity change, negative = inhibition [1] -23.4% | activity, negative = inhibition [2] -21.6% | Potency [3] > 20.6 µM

COc1cc2[nH]c3c(=O)n(CCN(C(C)C)C(C)C)cnc3c2cc1OC
inactive: activity change, negative = inhibition [1] -1.5% | activity, negative = inhibition [2] 6.66% | Potency [3] > 20.6 µM

CN1CCN(c2nc3c(c(=O)n(C)c(=O)n3C)n2Cc2cccc3ccccc23)CC1
inactive: activity change, negative = inhibition [1] -9.31% | activity, negative = inhibition [2] -2.69% | Potency [3] > 20.6 µM

CCC(=O)Nc1nc2ccccc2n1Cc1ccccc1C
inactive: activity change, negative = inhibition [1] 28.7% | activity, negative = inhibition [2] 2.77% | Potency [3] > 20.6 µM

Cc1cccc(OCCN2CSC(=S)N(C)C2)c1
inactive: activity change, negative = inhibition [1] -16.7% | activity, negative = inhibition [2] -7.42% | Potency [3] > 20.6 µM

N#Cc1c(SCC(N)=O)nsc1SCc1ccc(Cl)cc1
inactive: activity change, negative = inhibition [1] -15.5% | activity, negative = inhibition [2] -18% | Potency [3] > 20.6 µM
